The nature of test [1]: Nuclear factor erythroid 2-related factor 2/antioxidant responsive element (Nrf2/ARE) small molecule agonists: qHTS cell viability counter screen in human keratinocytes (AID 1919968; active = well fitted curve in the direction sought with a large enough effect in the repeat runs; an effect the other way counts as inactive or inconclusive; also: nearly all actives have a fitted effect of over 55% in size). In outline: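 Viability counter-screen: KeratinoSens reporter cells, DMSO-delivered compounds, 23 h at 37 C, CellTiter-Fluor fluorescence.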
(In general: Quantitative high-throughput screening tests each substance at several concentrations.)

For test [2], the target named is Gonadotropin-releasing hormone receptor (Homo sapiens) (UniProt P30968). As to the kind of experiment: Human gonadotropin-releasing hormone receptor (GnRHR) small molecule agonists, calcium flux assay in GnRHR-HEK293 cells (AID 1920063). Also: nearly all actives have a fitted effect of over 35% in size. In outline:
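Tox21-format agonist screen using human GnRHR-expressing HEK293 cells and a fluorescent calcium dye; kinetic 3-min fluorescence reading after compound addition, 15-point concentration series run in triplicate.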
(In general: A change in cytosolic calcium serves as a functional read-out for many receptors and channels.)

Test [3] in a line: G protein-coupled receptor (GPCR) small molecule agonists, calcium flux assay: HEK293 wild type cell line counter screen (AID 1920065). In outline:
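In this agonist-mode screen, ATP is the positive control and DMSO the vehicle. Cells grow 18 h before a 1 h dye incubation at 37 C; signal is taken at Ex/Em 480/540 over 3 min.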

Test [4] can be described thus: p53 small molecule agonists, cell-based qHTS assay with human liver microsomes (AID 1963577). In outline: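 p53RE-bla cells, 4,000/well, compound added after 5 h, with human liver microsomes 0.5 mg/mL and NADPH 0.5 mg/mL final; 16 h at 37 C, then LiveBLAzer 2 h RT, fluorescence.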
Test [5] can be described thus: p53 small molecule agonists, cell-based qHTS assay with rat liver microsomes (AID 1963578). In outline:
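p53RE-bla cells, 4,000/well, pre-incubated 5 h, then given compounds plus rat liver microsomes (0.5 mg/mL final) and NADPH (0.5 mg/mL final). Incubation 16 h at 37 C; beta-lactamase reporter read by LiveBLAzer fluorescence after 2 h at room temperature.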

The nature of test [6]: p53 small molecule agonists, cell-based qHTS assay with human liver microsomes: qHTS cell viability counter screen (AID 1963579). Also: nearly all actives have a fitted effect of over 45% in size. In outline: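 p53RE-bla cells, 4,000/well, dosed 5 hours after plating, with human liver microsomes (0.5 mg/mL final) plus NADPH (0.5 mg/mL final), 16 hours at 37 C. Viability read as CellTiter-Glo luminescence after 30 min at room temperature.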

Test [7] can be described thus: p53 small molecule agonists, cell-based qHTS assay with rat liver microsomes: qHTS cell viability counter screen (AID 1963580). Also: nearly all actives have a fitted effect of over 45% in size. In outline: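 In HCT-116 cells carrying a p53 response element-bla reporter, compounds were metabolically activated in situ by rat liver microsomes with NADPH over 16 h. Cell ATP content then served as the cytotoxicity measure.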
Test [8] in a line: p53 small molecule agonists, cell-based qHTS assay: qHTS cell viability counter screen (AID 1963581). Also: nearly all actives have a fitted effect of over 45% in size. In outline:
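Compounds are pinned onto HCT-116 p53RE-bla cells and left 16 h at 37 C. Following the reporter FRET read, ATP is quantified by CellTiter-Glo luminescence after 30 min at room temperature.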

Test [9] can be described thus: p53 small molecule agonists, cell-based qHTS assay (AID 1963582; active = well fitted activation curve with a large enough effect in the signal ratio in the repeat runs, not every such curve was filed as active; the % refers to the signal ratio). In outline:
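Agonist activity was scored from beta-lactamase FRET fluorescence in p53RE-bla cells treated 16 h at 37 C with compounds in DMSO, substrate incubation being 2 h at room temperature.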

The target in test [10] is 5-hydroxytryptamine receptor 2A (Homo sapiens) (UniProt P28223). Description: 5-hydroxytryptamine receptor 2A (HTR2A) small molecule antagonists, cell-based qHTS assay (AID 1963586). Also: nearly all actives have a fitted effect of over 45% in size. In outline: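 Antagonist-mode intracellular calcium assay: DOI (4 nM) added after 5 min compound pre-incubation at room temperature to dye-loaded HTR2A-CHO cells. Fluorescence followed for 3 min, sampled every second.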
Chain of 5-hydroxytryptamine receptor 2A (Homo sapiens) (P28223 whole entry, looked up): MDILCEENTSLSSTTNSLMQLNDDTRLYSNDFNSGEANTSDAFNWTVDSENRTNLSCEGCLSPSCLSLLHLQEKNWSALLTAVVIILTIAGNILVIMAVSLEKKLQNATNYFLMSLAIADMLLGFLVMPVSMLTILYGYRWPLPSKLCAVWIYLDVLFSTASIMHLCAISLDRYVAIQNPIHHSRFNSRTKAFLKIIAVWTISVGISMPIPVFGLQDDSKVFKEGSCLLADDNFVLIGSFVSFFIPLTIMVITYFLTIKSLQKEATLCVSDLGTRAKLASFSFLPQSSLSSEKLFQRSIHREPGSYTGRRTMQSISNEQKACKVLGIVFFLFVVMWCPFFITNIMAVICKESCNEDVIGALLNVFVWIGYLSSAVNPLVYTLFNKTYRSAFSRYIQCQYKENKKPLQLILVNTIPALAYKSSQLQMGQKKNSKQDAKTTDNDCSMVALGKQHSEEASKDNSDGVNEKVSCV

The target is the same in test [11]. As to the kind of experiment: 5-hydroxytryptamine receptor 2A (HTR2A) small molecule agonists, cell-based qHTS assay (AID 1963587). Also: nearly all actives have a fitted effect of over 30% in size. Also: potency is read from the fitted curve at half-maximal effect. In outline: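 HTR2A-CHO cells, plated 18 h at 37 C/5% CO2, dye-loaded 1 h at 37 C; compounds in DMSO added by pin tool (agonist mode). Intracellular calcium flux read as kinetic fluorescence on FDSS over 2 min at 1 s intervals.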

Test [12] concerns the target Muscarinic acetylcholine receptor M1 (Homo sapiens) (UniProt P11229). As to the kind of experiment: Cholinergic receptor muscarinic 1 (CHRM1) small molecule antagonists, cell-based qHTS assay (AID 1963588). Also: nearly all actives have a fitted effect of over 40% in size. In outline:
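CHRM1-CHO calcium-flux assay, antagonist mode. Cells were seeded 18 h, dye-loaded 1 h at 37 C and given compound for 5 min at RT, then acetylcholine was added at 50nM. FDSS fluorescence was read 3 min; 15 concentrations, three runs.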

Test [13] is described as follows: cAMP Responsive Elements (CRE) small molecule antagonists, cell-based qHTS assay (AID 1963591; active = well fitted inhibition curve with a large enough effect in the signal ratio in the repeat runs, not every such curve was filed as active; the % refers to the signal ratio). In outline:
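qHTS in CRE-bla HEK 293T cells: compound in DMSO, then 0.25 uM NKH477 (final), 3 h at 37 °C/5% CO2; beta-lactamase FRET read-out after 2 h substrate incubation.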

The target in test [14] is Beta-2 adrenergic receptor (Homo sapiens) (UniProt P07550). As to the kind of experiment: Adrenergic beta2 receptor (ADRB2) small molecule antagonists, cell-based qHTS assay (AID 1963592). Also: series mostly up to about 92 µM; nearly all actives have a fitted effect of over 50% in size. In outline: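 Cells (CHO, stable ADRB2 overexpression) incubated 18-20hr at 37C; compounds added from DMSO; agonist mix (1nM isoproterenol, 100uM IBMX, 25uM Ro-20-1724) added; 0.5hr RT; d2-cAMP and anti-cAMP-cryptate added; 1hr RT; 665/615 nm read.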
Chain of Beta-2 adrenergic receptor (Homo sapiens) (P07550 whole entry, looked up): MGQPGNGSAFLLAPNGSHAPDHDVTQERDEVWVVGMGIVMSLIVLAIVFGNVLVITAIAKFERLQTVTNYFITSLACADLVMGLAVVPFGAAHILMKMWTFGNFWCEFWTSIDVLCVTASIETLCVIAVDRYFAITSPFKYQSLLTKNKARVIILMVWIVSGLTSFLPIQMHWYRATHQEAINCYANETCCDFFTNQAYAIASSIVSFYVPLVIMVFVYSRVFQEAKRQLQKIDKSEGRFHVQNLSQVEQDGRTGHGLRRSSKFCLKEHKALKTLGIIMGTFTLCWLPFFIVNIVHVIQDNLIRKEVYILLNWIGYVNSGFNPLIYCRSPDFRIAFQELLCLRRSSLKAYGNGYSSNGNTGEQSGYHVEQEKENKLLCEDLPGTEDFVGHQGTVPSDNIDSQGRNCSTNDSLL

The target is the same in test [15]. As to the kind of experiment: Adrenergic beta2 receptor (ADRB2) small molecule agonists, cell-based qHTS assay (AID 1963593).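 Also: CHO cells stably overexpressing human ADRB2.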 In outline:
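CHO cells stably over-expressing ADRB2 were plated overnight at 37C, then dosed with compounds plus a stimulation mix containing 100uM IBMX and 25uM Ro-20-1724 for 0.5hr at room temperature. cAMP was measured by HTRF competition, 1hr.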

Test [16] addresses D(2) dopamine receptor (Homo sapiens) (UniProt P14416). Description: Dopamine D2 receptor (DRD2) small molecule antagonists, cell-based qHTS assay (AID 1963595; active = well fitted inhibition curve with a large enough effect in the signal ratio in the repeat runs, with a control signal flat; the % refers to the signal ratio). In outline: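 DRD2-HEK293; 0.1 mM Ro20-1724; cpd 10 min RT; NKH477 200 nM + quinpirole 12 nM, 30 min RT; HTRF cAMP (cAMP-d2/anti-cAMP cryptate), 665/620 nm ratio after 1 h.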
Test [17] addresses KiSS-1 receptor (Homo sapiens) (UniProt Q969F8). As to the kind of experiment: Human kisspeptin (KISS1R) small molecule agonists, calcium flux assay in KISS1R-HEK293 cells (AID 1920064; active = well fitted curve in the direction sought with a large enough effect in the repeat runs; an effect the other way counts as inactive or inconclusive). In outline:
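Intracellular calcium mobilization in KISS1R-HEK293 cells was recorded by fluorescence (Ex/Em 480/540) for 3 min following compound addition to cells pre-loaded 1 h with calcium dye.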

Test [18] has as its target Muscarinic acetylcholine receptor M1 (Homo sapiens) (UniProt P11229). As to the kind of experiment: Cholinergic receptor muscarinic 1 (CHRM1) small molecule agonists, cell-based qHTS assay (AID 1963589). Also: nearly all actives have a fitted effect of over 35% in size. Also: potency is read from the fitted curve at half-maximal effect. In outline:
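Stable CHRM1-CHO cells (human receptor) were incubated 18 h, dye-loaded for 1 h at 37 C and exposed to test compounds for agonist activity, with calcium-dependent fluorescence followed kinetically.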

Test [19] has as its target D(2) dopamine receptor (Homo sapiens) (UniProt P14416). Description: Dopamine D2 receptor (DRD2) small molecule agonists, cell-based qHTS assay (AID 1963594). Also: nearly all actives have a fitted effect of over 35% in size. In outline:
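HEK293 cells stably expressing DRD2 were cultured 24 h at 37 C, then given Ro20-1724 (0.1 mM final) and compounds for 10 min at room temperature. NKH477 (200nM) was then added for 30 min. cAMP was read by HTRF.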

Test [20] in a line: cAMP Responsive Elements (CRE) small molecule agonists, cell-based qHTS assay (AID 1963590). In outline: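 FRET-based beta-lactamase readout (LiveBLAzer B/G, 2 h RT) quantified CRE activation in HEK 293T CRE-bla cells after 3 h treatment with DMSO-dissolved compounds.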

Inconclusive results are not listed. More than one record can exist for a structure, and the calls need not agree. The source made the active and inactive calls. Unless noted, calls follow the shape of the full dose curve.

Chain of Muscarinic acetylcholine receptor M1 (Homo sapiens) (P11229 whole entry, looked up): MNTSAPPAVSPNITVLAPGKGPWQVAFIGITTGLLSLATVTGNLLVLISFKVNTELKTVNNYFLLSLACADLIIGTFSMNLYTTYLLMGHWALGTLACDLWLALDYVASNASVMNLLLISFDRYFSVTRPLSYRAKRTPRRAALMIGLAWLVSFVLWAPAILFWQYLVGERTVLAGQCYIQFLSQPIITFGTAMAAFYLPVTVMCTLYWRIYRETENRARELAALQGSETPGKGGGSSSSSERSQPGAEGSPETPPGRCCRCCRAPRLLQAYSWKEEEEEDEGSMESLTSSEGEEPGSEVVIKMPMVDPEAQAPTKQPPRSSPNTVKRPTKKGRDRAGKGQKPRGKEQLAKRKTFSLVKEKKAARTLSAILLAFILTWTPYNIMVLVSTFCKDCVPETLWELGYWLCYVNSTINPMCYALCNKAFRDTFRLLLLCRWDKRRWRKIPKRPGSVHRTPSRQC
Chain of KiSS-1 receptor (Homo sapiens) (Q969F8 whole entry, looked up): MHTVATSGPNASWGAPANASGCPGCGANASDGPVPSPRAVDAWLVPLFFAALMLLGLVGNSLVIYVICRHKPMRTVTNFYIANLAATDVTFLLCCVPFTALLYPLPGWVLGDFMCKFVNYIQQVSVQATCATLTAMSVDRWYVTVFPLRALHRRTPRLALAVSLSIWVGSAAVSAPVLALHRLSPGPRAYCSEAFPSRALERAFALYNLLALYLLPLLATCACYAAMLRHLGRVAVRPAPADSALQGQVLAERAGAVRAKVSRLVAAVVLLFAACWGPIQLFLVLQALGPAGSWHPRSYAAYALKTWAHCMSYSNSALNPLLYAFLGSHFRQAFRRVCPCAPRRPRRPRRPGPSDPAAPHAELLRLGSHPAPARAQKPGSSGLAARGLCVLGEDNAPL
Chain of D(2) dopamine receptor (Homo sapiens) (P14416 whole entry, looked up): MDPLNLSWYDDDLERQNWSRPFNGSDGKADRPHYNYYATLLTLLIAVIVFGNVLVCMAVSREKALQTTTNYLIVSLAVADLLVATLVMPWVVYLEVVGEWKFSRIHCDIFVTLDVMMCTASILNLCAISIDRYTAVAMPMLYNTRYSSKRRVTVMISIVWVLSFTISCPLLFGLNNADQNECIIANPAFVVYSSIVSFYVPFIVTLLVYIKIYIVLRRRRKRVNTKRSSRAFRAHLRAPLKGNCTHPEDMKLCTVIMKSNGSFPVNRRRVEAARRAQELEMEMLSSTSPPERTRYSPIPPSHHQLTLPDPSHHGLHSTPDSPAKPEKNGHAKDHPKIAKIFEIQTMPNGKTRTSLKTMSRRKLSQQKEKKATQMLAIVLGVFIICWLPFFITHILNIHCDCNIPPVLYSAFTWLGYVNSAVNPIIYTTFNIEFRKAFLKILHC
Chain of Gonadotropin-releasing hormone receptor (Homo sapiens) (P30968 whole entry, looked up): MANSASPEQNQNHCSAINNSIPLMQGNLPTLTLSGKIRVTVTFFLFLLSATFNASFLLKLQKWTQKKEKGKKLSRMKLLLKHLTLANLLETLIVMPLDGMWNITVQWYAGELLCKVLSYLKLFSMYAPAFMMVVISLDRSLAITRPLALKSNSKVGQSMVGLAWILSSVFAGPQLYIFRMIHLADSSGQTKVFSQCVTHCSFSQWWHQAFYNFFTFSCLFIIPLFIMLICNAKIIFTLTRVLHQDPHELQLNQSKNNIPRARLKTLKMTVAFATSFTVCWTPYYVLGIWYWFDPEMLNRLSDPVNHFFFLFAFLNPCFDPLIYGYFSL

With `COc1nc(N)nc2nc[nH]c12`, the Potency result in [1], in test [2], in [3], in test [4], in [5] and in test [6] was “inactive” in each case. For the same molecule, the Potency entry in [7], in test [8], in test [9], in [10], in [11] and in test [12] was “inactive” throughout. Further, the Potency entry in test [13], in [14], in [15] and in test [16] was “inactive” each time.

As for `C/C=C/C(=O)O`, the Potency entry in test [1], in [2], in test [17], in test [3], in [6] and in test [7] was “inactive” throughout. The Potency entry in test [8], in test [10], in [11], in test [12], in test [13] and in test [19] was “inactive” in each case. Also, in test [18], the Potency was 93.3 nM (active) and inactive.

`C=CC(C)(O)CC/C=C(\C)CC` (stereo not drawn): the Potency entry in test [1], in [17], in test [3], in [4], in test [6] and in [7] was “inactive” each time. In addition, the Potency entry in test [8], in [9], in test [10], in test [11], in [12] and in [18] was “inactive” each time. Also, the Potency result in test [20], in test [14], in test [15], in test [19] and in test [16] was “inactive” in each case.

`OC1CCCCCCCCCCC1`: the Potency result in test [1], in test [2], in [17], in test [4], in test [5] and in test [7] was “inactive” each time. Moreover, the Potency result in test [8], in [9], in test [10], in [12], in [18] and in [20] was “inactive” in each case. Moreover, the Potency entry in test [14], in [19] and in [16] was “inactive” throughout. The Potency in test [11] is 6.23 µM (active).

With `CCCOC(C)=O`, the Potency result in test [2], in [17], in test [3], in [4], in test [5] and in [6] was “inactive” in each case. In addition, the Potency entry in test [7], in test [8], in test [9], in [10], in [11] and in [12] was “inactive” each time. The Potency result in test [18], in test [20], in test [13], in test [14], in test [15] and in test [19] was “inactive” each time.

On to `CC(=O)c1cccc([N+](=O)[O-])c1`, for which the Potency entry in [1], in [2], in test [17], in test [4], in test [5] and in test [6] was “inactive” in each case. Further, the Potency result in test [7], in [8], in test [9], in test [10], in test [11] and in test [18] was “inactive” each time. The Potency entry in [14], in [15] and in test [16] was “inactive” throughout.

For `c1ccc2c(c1)ccc1ncccc12`, the Potency result in test [1], in test [17], in test [3], in [6], in [7] and in [8] was “inactive” each time. Moreover, the Potency result in test [10], in test [11], in test [12], in test [18], in [14] and in test [19] was “inactive” each time. Moreover, the Potency result in test [16] is “inactive”.

Consider `Nc1ccc(NCCO)c([N+](=O)[O-])c1`, for which the Potency entry in [2], in test [17], in test [3], in [4], in [5] and in test [6] was “inactive” in each case. For the same molecule, the Potency result in [7], in test [8], in [9], in test [10], in [11] and in test [12] was “inactive” in each case. Further, the Potency result in [18], in test [20] and in test [13] was “inactive” in each case.

The values are drawn from PubChem BioAssay (Tox21).
